# Bioassay records deposited in PubChem by University of Kansas High Throughput Screening Laboratory.
# mHTT-CaM PPI inh = mutant huntingtin-calmodulin interaction inhibitors – biochemical, AlphaScreen, primary screen; 3.6% of 190,000 active; inhibition, % at 15 µM; AID 1671202, 2021; P42858; AlphaScreen His-mHTT/GST-CaM binding, luminescence;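 also: 0% = both proteins with DMSO and 100% = one protein alone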
# Pf apPOL block = Pf-apPOL inhibitors, biochemical, fluorescence; Plasmodium falciparum apicoplast DNA polymerase (apPOL); Recombinant Pf-apPOL, molecular beacon fluorescence, 1.5 h; inhibition, % at 10 µM; 0.25% of 210,000 active; AID 1794808, 2022
# An asterisk follows results filed as active; x = no result shown. The entries come from a sample that favours hits as a whole. Rule as the data show it: active = inhibition above about 50%; inactive = the rest.
SMILES,mHTT-CaM PPI inh,Pf apPOL block
CCN(CCNC(=O)C1CCN(c2nnc3ccc(Cl)cn23)CC1)c1ccccc1,14,-1
COc1ccccc1NC(=O)C1CCc2nc(N3CCCCC3)ncc2C1 (stereo unspecified),4,1
O=C(Nc1nc(-c2ccccn2)cs1)c1cc2cc([N+](=O)[O-])ccc2s1,23,-28
C=CCn1cnc2c(-c3ccc(C)cc3)csc2c1=O,-18,-9
CCC(=O)Nc1cccc(NC(=O)CC(C)C)c1,-2,3
CC(=O)NC(=C(Cl)Cl)S(=O)(=O)c1ccc(Cl)cc1,-6,-16
Cc1ccc(C(=O)N/C(=C\c2ccco2)C(=O)N2CCN(c3ccccn3)CC2)cc1C,70*,-5
O=C(NCc1cccc(C(F)(F)F)c1)C1CCN(c2cncnc2N2CCCC2)CC1,63*,3
O=C(NCc1ccc(Cl)cc1)C1CCN(c2cncnc2N2CCCC2)CC1,70*,-4
COc1ccc(Br)cc1C=C1Oc2c(ccc3c2CN(Cc2ccccn2)CO3)C1=O,100*,-197
COc1ccc(C2Oc3c(Br)cc(Br)cc3C=C2[N+](=O)[O-])cc1OC (stereo unspecified),69*,-7
COc1ccc(CNC(=O)c2cn3cc(C)ccc3n2)cc1,-7,-4
CC(=O)N1CCc2[nH]c3ccc(C(=O)N4CCN(Cc5ccc(C)cc5)CC4)cc3c2C1,78*,-3
COc1ccccc1Nc1nc(-c2c(C)nc3sccn23)cs1,80*,-4
O=C(NC(NCCc1ccccc1)C(Cl)(Cl)Cl)c1ccco1 (stereo unspecified),-10,-1
Cn1nccc1C(=O)N1CCC(c2nc(-c3ccc(F)cc3)n[nH]2)CC1,1,0
CC(=O)Nc1ccc2nc(SCC(=O)NC3CCCCC3)sc2c1,-7,2
C=C[C@H](CC(C)C)N(Cc1ccccc1)S(=O)(=O)N(Cc1ccccc1)[C@@H](C=C)CC(C)C,-12,-3
O=C(COc1cccc([N+](=O)[O-])c1)Nc1cccc(-c2nnc(-c3ccccc3)o2)c1,-1,0
O=C(C=Cc1cccnc1)c1ccc(O)cc1,0,-3
O=C(CSCc1ccc(Cl)cc1)Nc1ccc(F)cc1F,-23,-22
COc1ccc(OC)c(NC(=O)N2CCc3cn(C)c4cccc(c34)C2)c1,62*,3
CC(C)(C)c1ccc(C(=O)Nc2c(-c3ccccc3)nc3sccn23)cc1,42,-3
CCc1ccccc1NC(=O)N1CC2CCCN2c2ccccc21 (stereo unspecified),79*,-1
O=C(Oc1ccc2c(-c3cc4cc(Br)ccc4oc3=O)cc(=O)oc2c1)C1CC1,10,-6
SMILES,mHTT-CaM PPI inh,Pf apPOL block
CCCOc1ccccc1/C=C1/SC(N2CCOCC2)=NC1=O,5,-2
COc1ccc(NC(=O)Cn2c(-c3ccccc3F)nc3ccccc3c2=O)cc1OC,1,-1
O=C(NCCCN1CCCc2ccccc21)C1CCc2nc(N3CCOCC3)ncc2C1 (stereo unspecified),30,-6
Cc1ccc(C(=O)N2CCC(CCNS(=O)(=O)c3ccc(Cl)cc3)CC2)cc1,26,-3
COc1cc(C2Nc3ccccc3NC3=C2C(=O)CC(c2ccc(C)cc2)C3)cc(Cl)c1O (stereo unspecified),62*,13
O[C@H]1C[C@H](c2ccc(Cl)cc2)N(CC2CCCCC2)C[C@@H]1n1cc(C2CC2)nn1,80*,-9
COCCNC(=O)c1ccc2ncnc(N3CCCCC3)c2c1,-6,0
CCCCC(=O)NC(c1ccccc1Cl)c1cc([N+](=O)[O-])c2cccnc2c1O (stereo unspecified),100*,-10
Cc1ccc(C)c(C2=NC3(CCN(C)CC3)NC(c3cc(Cl)ccc3O)C2)c1 (stereo unspecified),98*,1
c1ccc(C2CC(c3cccs3)n3ncnc3N2)cc1 (stereo unspecified),-3,-2
O=C1/C(=C/c2cc([N+](=O)[O-])ccc2Cl)Sc2ccccc21,22,5
CN(CCNC(=O)CN1C(=O)/C(=C/c2ccccc2F)Sc2ccccc21)Cc1ccccc1,92*,-1
COc1cc(COC(=O)NC(Cc2c[nH]c3ccccc23)C(=O)O)cc(OC)c1 (stereo unspecified),x,-16
COc1ccc2c3c(ccc2c1)-c1[nH]c2ccccc2c1CC3,44,x
O=C(O)CCCN1C(=O)C(=CC=Cc2ccccc2)SC1=S,25,-75
Cn1ncc(N2CCCC(C(=O)NCc3cccs3)C2)cc1=O (stereo unspecified),0,-7
CCOc1ccc(C2CC(c3cccc(OC)c3)n3nc(N)nc3N2)cc1 (stereo unspecified),16,-5
COc1ccc(OC)c(Nc2nc(-c3cccc([N+](=O)[O-])c3)cs2)c1,4,3
CC(C)CC(C(=O)Nc1nc2ccccc2s1)N1C(=O)c2ccccc2C1=O (stereo unspecified),99*,26
CCOc1ccc(C(=O)N2CCc3c(c(C(=O)NCc4cccc(C)c4)nn3C)C2)cc1,-1,-11
O=C(Nc1ccccc1F)N1CCC2(CC1)Nc1cc(F)ccc1-n1cccc12,33,5
COc1ccc(C(=O)Nc2c3c(nn2C(C)(C)C)CS(=O)C3)c(OC)c1 (stereo unspecified),-3,-31
CN1CCN(S(=O)(=O)c2ccc(F)c(F)c2)CC1c1ccc(F)cc1 (stereo unspecified),-6,0
COCCC1CCN(C(=O)c2cccc(OC)c2OC)CC1,-3,-4
O=C(NCC1CC1)C1CCN(c2nc3ccsc3c(=O)n2Cc2ccc(F)cc2)CC1,9,-3
SMILES,mHTT-CaM PPI inh,Pf apPOL block
CC(=O)N1/C(=C/c2ccncc2)C(=O)c2ccccc21,-4,-7
CC1CCCC(Nc2ccc(N3C(=O)C4C5C=CC(C5)C4C3=O)cc2[N+](=O)[O-])C1C (stereo unspecified),55*,-19
CC1(C)CC(=O)C2=C(C1)Nc1[nH]c(=O)[nH]c(=O)c1C2c1ccc(Cl)cc1 (stereo unspecified),-1,-2
CN(C)c1ccc2nc3ccc(=O)cc-3sc2c1,59*,x
COc1ccc(CNc2cccc(N(C)C)c2)cc1,96*,-3
COc1ccccc1C(=O)Oc1cc(C)[nH]c(=O)c1[N+](=O)[O-],8,-6
COc1ccc(-c2ccc(/C=C3\Sc4ccccc4C3=O)o2)c([N+](=O)[O-])c1,51*,-4
O=C1CCCC2=C1C(c1cc([N+](=O)[O-])ccc1O)C1=C(CCCC1=O)N2,-1,-8
Oc1c(Br)cc(Br)cc1C=Nc1ccc(F)cc1,5,x
Cc1ccc(C)n1-c1ccc(Cl)c(C(=O)NN)c1,36,9
Cc1ccc(C2CC(c3ccccc3)=NN2C(=O)CN2CCC(C(N)=O)CC2)cc1 (stereo unspecified),80*,-8
CC(C)CC(=O)N1CCc2nc(-c3ccc(Cl)cc3)ncc2C1,-5,-6
Cc1cc(C)nc(-n2nc(C)c3c2NC(=O)CC3c2ccc3ccccc3c2)n1 (stereo unspecified),70*,-1
Cc1nnc(NC(=O)C2CC(=O)N(CCc3c[nH]c4ccc(Cl)cc34)C2)s1 (stereo unspecified),12,0
Cc1cccc(N2CCN(C(=O)c3ccc(SCc4cccnc4)c([N+](=O)[O-])c3)CC2C)c1 (stereo unspecified),98*,-4
COC(=O)c1ccc(OCC2c3cc(OC)c(OC)cc3CCN2C(=O)c2cc(OC)cc(OC)c2)cc1 (stereo unspecified),-3,-2
CCCOc1ccccc1C1C(C#N)=C(N)Oc2n[nH]c(-c3ccc4c(c3)OCO4)c21 (stereo unspecified),25,-6
CCC(CC)NC(=O)CC1Sc2ccccc2NC1=O (stereo unspecified),-4,-4
Nc1nc(-c2c(F)c(F)c(F)c(F)c2-c2ccccc2)cs1,2,0
O=S1(=O)N[C@H](Cc2ccccc2)COc2cccc(N3CCN(Cc4ccccc4F)CC3)c21,62*,-6
